Experimental data as given in the supplement of paper PMC6555819.

Legend:
Experiment in all cases: PBM binding z-score (relative to random genomic background probes); higher = stronger binding; sequences stand for … in GC…GCGATTGACAGCGTAGAATGAAGG
[1] = tested on: RARb homodimer (NR concentration 270 nM)
Outline: (§1)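 Regression normalization was applied to scanned fluorescence from custom Agilent 4×180K protein-binding microarrays. Before scanning, arrays were incubated 1 h with ligand-free nuclear receptor dimers, and binding was detected with antibodies against each partner (one per run). Binding z-scores use the random background probes as reference.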

[2] = tested on: RARg:RXRa (NR concentration 270 nM, RXRa partner concentration 90 nM)
Outline: as §1

[3] = tested on: RARg homodimer (NR concentration 270 nM)
Outline: as §1

[4] = tested on: RXRa DBDmut IVT, anti-RXR (DBD mutation: RXRa K156A/R161A, NR concentration 90 nM)
Outline: as §1

[5] = tested on: RXRa homodimer (NR concentration 180 nM)
Outline: as §1

[6] = tested on: THRa:RXRa (NR concentration 90 nM, RXRa partner concentration 90 nM)
Outline: as §1

[7] = tested on: THRa homodimer (NR concentration 90 nM)
Outline: as §1

[8] = tested on: VDR homodimer (NR concentration 270 nM)
Outline: as §1

Sequence	PBM binding z-score [1]	PBM binding z-score [2]	PBM binding z-score [3]	PBM binding z-score [4]	PBM binding z-score [5]	PBM binding z-score [6]	PBM binding z-score [7]	PBM binding z-score [8]
ATATCTAGGTAAAGTTCAGTGAAAGATCGATAGA	2.45	2.04	2.43	1.6	1.53	1.33	0.34	1.78
CTCGAAAGGTCGTGCTCATGTGAGTATACCAAAC	2.68	4.43	3.69	2.15	5.19	2.45	0.174	0.995
ATCTCTAGGTAACCAAGTTCAGTTAATGCCGAAC	1.74	1.09	1.12	1.33	0.444	1.97	1.43	3.19
CGTCCAAGGTCAGCAGGTCAGTGATAGCGACGTG	5.02	6.25	7.22	2.59	5.26	3.84	2.31	1.75
CCTTGGAGGACAGAAGGTCAGAGCTGTCCGCTTT	3.56	3.54	3.38	0.276	1.95	2.22	0.0306	0.62
ATCTCTAGGTAACCAAGTTCGGTGAATGCCGAAC	0.477	0.289	0.0649	0.0543	0.189	0.968	0.803	1.13
CCTATTAGTTGACCATAAGAGCAACCGAAGCTCG	0.851	0.678	0.927	0.811	0.6	0.468	0.721	1.03
CAAACTAGGTCACCGGTAGGTCAAAGTCCGCATG	4.94	7.11	6.27	1.7	4.82	4.3	2.8	2.2
ATATGAAGGTTAAGGGTCATTCAGGTTGGTTCGC	4.38	5.3	3.81	2.14	7.12	3.95	1.5	4.67
ACAGACAGGTGTTGAAGGTAACTCAGGCTATCAT	-0.0362	-0.0194	0.114	-0.19	0.0702	0.786	0.073	-0.587
CCTCGGAGAACAGAAGGTCAGAGCTGTCCGCTTT	2.93	2.11	1.99	0.355	2.01	1.77	-0.175	0.014
ACAGACAGGTGATGAAGGTATCTCAGGCTATCAT	0.276	0.119	0.27	-0.321	0.203	0.741	-0.068	-0.586
TCGAGTAGGTTACCAATGGGGCTTTCAGCTTTCT	0.0343	0.0207	0.23	0.35	0.16	-0.122	-0.536	-0.784
ATCTCTAGGTAAGACTCAGTTCAGGGAAGAACGC	0.949	0.767	0.451	0.408	0.569	1.12	0.955	1.72
CCTACTTGGCCATTCAGAGGTCATTGATCATATG	3.93	3.64	2.6	1.92	3.73	3.21	1.66	3.32
CAGCCTAGGTCAGGGCCAGAATAGGAGGAACGTT	2.24	2.81	3.54	-0.145	1.6	1.84	0.0772	-0.324
CTACCAACGTGAACAAGGTCGTTGATTACTATTC	1.42	0.533	0.432	1.53	0.896	1.82	1.41	1.88
CCGACTGGGGCAGAAAGATTACCATACCATCCGG	-0.533	-0.183	0.217	-0.916	0.0291	-0.794	-0.569	-0.722
ACAGACAGGTGATGAAGGTAACTTAGGCTATCAT	0.348	0.286	0.467	-0.093	0.298	0.532	0.0402	0.0918

Sequence	PBM binding z-score [1]	PBM binding z-score [2]	PBM binding z-score [3]	PBM binding z-score [4]	PBM binding z-score [5]	PBM binding z-score [6]	PBM binding z-score [7]	PBM binding z-score [8]
CCGACTGGGGCAGAAAGGTAACCATACCATCCGG	0.454	0.234	0.586	-1.12	0.166	0.0799	-0.606	-0.291
TCTATTAGTTGAAGGGCGACCGACGAGTCCGTTT	0.596	0.105	-0.00665	1.84	0.439	0.0101	0.203	1.32
AGAATGAGGTTATTACGATCAGGGAATTGCGGTC	1.07	1.35	1.1	2.37	2.06	2.44	0.982	1.6
AGAATGAGGTTATTAAGATCAGGGAATTGCGGTC	1.05	1.17	0.93	1.91	1.89	2.18	0.599	0.931
GCTACTAGGTCAACTGATGGTCAGCTAAAGCTCG	3.31	5.27	5.19	1.63	3.06	2.9	0.994	0.21
GCTTCTAGGTCAGGTTGGTCAGCTAACGGGTACG	2.86	2.88	3.68	0.783	1.08	2.47	1.63	0.679
ACTAGTTGGTCAGCTGAGTTCACACACAATTCGG	2.53	1.78	2.11	2.27	1.64	3.33	1.05	6.71
CCTAACGGGTCACTCCAGGTTATAGCATCGGAGT	2.75	3.8	3.98	1.23	3.26	4.85	0.619	1.5
GTACCAAGGTGATTAGGTCGTTGATGAGTAGGCG	1.06	0.806	0.66	0.0245	0.805	1.49	1.03	0.631
ATCTCTAGGTATAAGTTCAGTGAATCCCGAGGAT	1.42	1.17	1.31	0.993	0.674	0.824	0.567	2.79
ATCTCTTGGTAAGACTCAGTTCAGTGAAGAACGC	0.908	0.084	0.186	0.852	-0.0369	0.736	1.13	1.76
TGAATGAGGTTATTAGATCAGGGAACGTTGCAAA	0.387	1.36	0.893	1.46	1.66	2	0.756	0.942
TATACAGGGTTAAAGGCCAGAGTACGAATGTCGA	1.55	2.41	1.59	0.596	3.28	1.56	0.124	0.851
TCTTGTAGATCAGCAGTTTAAGAAAGCTGGCCAA	-0.447	-0.29	-0.416	0.659	-0.0867	-0.138	-0.319	0.0603
ATCGAAAGGTCGACGAGGTGAGTATACACCGTTT	3.04	4.03	3.9	1.38	4.46	3.84	0.669	0.929
GCTTACGGTTCAAAGGTTATAGCATGAATAGAAT	1.54	3.57	1.39	2.62	7.16	2.59	0.09	2.52
AGAATGAGGTTATACGTAGATCAGAGAAGAAAGT	0.491	1.83	1.42	1.87	2.05	2.25	0.546	0.887
GCTAGCAGGCCATTGGGGTCACTCAATGACGGGC	3.44	3.98	3.1	0.8	4.7	3.84	2.39	4.55
GCGACTGGGGCCAAGCAGGTTACCATAAGGTTGG	1.2	0.615	0.586	-0.252	0.329	1.3	0.0537	0.051

Sequence	PBM binding z-score [1]	PBM binding z-score [2]	PBM binding z-score [3]	PBM binding z-score [4]	PBM binding z-score [5]	PBM binding z-score [6]	PBM binding z-score [7]	PBM binding z-score [8]
CCGACTGGGGCAAGGTTCCCATAACGCACAGCCA	0.27	0.259	0.433	-0.627	0.314	-0.0449	-0.119	-0.153
GCTATTAGTTGAAATGGCAACCGAATGATTCTCG	-0.503	-0.0997	0.311	0.893	-0.164	-0.279	-0.241	0.0264
TCTACTTGGTCAAAGGTCACACACTCGAAATGCG	5.11	7.2	6.3	2.19	8.15	4.24	2.7	2.68
CCTAGCAGGCCAGGGTCACGCAAGCATTTCGCTT	3.51	4.73	3.74	0.0811	5.81	3.6	1.62	1.53
AGAATGAGGTTACCAACGATCAGGGAAACGCTTG	0.885	1.97	1.6	1.08	2.45	2.75	0.794	0.331
ATATGTAGGGTAGCTGGGGTCATTCAGACTAGGC	3.6	3.62	2.23	1.78	5.16	4.74	3.57	4.92
ACTAGCAGTCCAAGTTTGGGTCACTCAAACAAAG	1.97	0.986	0.834	0.395	0.691	2.16	1.07	0.0671
GCTATTAGTTGAAAGGACAACCGAATGATTCTCG	1.25	0.533	1.2	0.922	0.0459	0.487	0.292	0.311
ACTATTAGTTGACTTAGGGCAACCGATACGACGC	0.899	0.818	1.01	0.684	0.661	1.53	0.316	0.121
ATATGTAGGTTAAATCCGGGTCATTCAGGCTATG	3.23	4.91	2.25	1.1	3.3	4.46	2.71	2.5
ATCTCTAGGTAAAAGTGCAGTGAATCCCGAGGAT	0.183	0.363	0.23	-0.0923	0.454	0.235	-0.373	0.138
GCAGACAGGTGAAACGCAGGTAACTGAGGGTGGC	0.0628	0.86	0.142	-0.51	0.568	1.06	-0.377	-0.727
CCTTACGGGTCAAGGTTATAGAACGGGTGGTACG	3.67	4.92	4.97	0.482	5.58	3.02	0.782	1.14
CTACCAAGGTGAGCAAGGTCGTTGATTACTATTC	1.65	0.951	0.78	0.939	1.03	2.77	1.29	1.42
CGAACGAGGGTATGAGTTGATAGCAAATGCCGAT	-0.208	0.124	0.248	0.658	0.0632	-0.183	-0.485	0.345
TCTAGTTGGTCAAAGGTCACCCACTCGAAATGCG	5.15	7.19	6.47	1.86	8.17	3.7	1.8	2.58
CCAACTGGGCCAAGGTCATTGATCAGTCAAAGCA	3.25	3.49	2.52	1.67	3.17	3.45	2.23	2.57
CCTAGGAGGCCAATCTGGGTCACTCAAGGCTTGA	2.69	1.66	2.12	-0.07	1.19	4.21	0.462	0.0459
